About 17,000 (4.7%) of roughly 360,000 compounds were called active. Inconclusive results (about 5%) are left out. The sample holds actives, similar compounds and a random draw of the others, so the mix is not that of the screen. No stated cut-off is given here; in the data, active means activity change below about -50%; inconclusive means mostly about -30% to -49%; inactive means weaker than that.

Here are results for 94 compounds from PubChem BioAssay AID743279 (National Center for Advancing Translational Sciences (NCATS), 2014).
On the % scale 0 is the no-effect control and ±100 the full control effect.

A short description of this experiment: qHTS for Inhibitors of Inflammasome Signaling: IL-1-beta AlphaLISA Primary Screen. Conditions: THP-1 LPS/ATP IL-1B secretion, 16 h; at 57.5 µM, hits give low values. In short, it runs like this: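 THP-1 cells pretreated 1 hr with compounds (up to 57.5 uM final), then stimulated with LPS (250 ng/mL final) plus ATP (1.25 mM final); secreted IL-1B measured by AlphaLISA after 16 hr, decreased signal indicating inhibition.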
As for `NC(CSC12CC3CC(CC(C3)C1)C2)C(=O)O` (centres undefined), the activity change was 23.7% (inactive).

Regarding `CN(CCc1ccccc1)c1ccc([N+](=O)[O-])cn1`, the activity change is 25.8% (inactive).

As for `CCCNC(=O)C1(C)CCCN(C(=O)c2cccc(OC(C)=O)c2C)C1` (centres undefined), the activity change is 1.04% (inactive).

As to `COc1ccc(C/C(C)=N/NC(=O)c2cc(C)oc2C)cc1`, the activity change was -3.42% (inactive).

In the case of `COCC(C)NC(=O)CSc1nc2nn(-c3ccccc3)c(=O)c-2c2n1CCCCC2` (centres undefined), the activity change was -2.5% (inactive).

Consider `N#C/C=C(/c1ccc(F)cc1)N1CCOCC1`, for which the activity change was 11.5% (inactive).

`CCOCCOC(=O)C1=C(C)NC(=O)NC1c1ccc2c(c1)OCO2` (centres undefined): the activity change was -7.25% (inactive).

For `CC(C)C(NC(=O)OCc1ccccc1)C(=O)OCC(=O)N1C(C)CCCC1C` (centres undefined), the activity change was -2.86% (inactive).

On to `O=C(c1ncn2c1c(=O)[nH]c1ccccc12)N1CCc2ccccc2C1`, for which the activity change is 1.53% (inactive).

In the case of `CC(C)(C)CC(C)(C)NCC(O)COCCOc1ccc(Br)cc1` (centres undefined), the activity change was -99.4% (active).

Turning to `Cc1ccc(Sc2ccc(NC(=O)c3ccc(F)cc3)cc2C#N)cc1`, the activity change was 10.9% (inactive).

With `CCn1c(/C=C/c2ccc([N+](=O)[O-])o2)nc2ccccc2c1=O`, the activity change is -95.2% (active).

For the compound `CN1c2ccc(C=O)c3c(C=O)ccc(c23)N(C)C1(C)C`, the activity change was -96.3% (active).

`CCOC(=O)Nc1ccc2c(c1)N(C(=O)CCCl)c1ccccc1[S@]2=O`: the activity change is -96.5% (active).

As for `CC(Oc1ccc(F)cc1)C(=O)Nc1cc(S(=O)(=O)N2CCOCC2)ccc1N1CCN(C)CC1` (centres undefined), the activity change was -9.51% (inactive).

On to `C/C=C/c1ccc(OCCOc2ccc(C=O)cc2OC)c(OC)c1`, for which the activity change was 3.9% (inactive).

As to `O=C(CSc1nnc(-c2ccncc2)n1-c1ccc(Cl)cc1)Nc1ccc(C(=O)O)cc1`, the activity change is 8.71% (inactive).

Consider `Cc1ccc(C)c(S(=O)(=O)N2CCN(c3ncnc4sccc34)CC2)c1`, for which the activity change was -53.3% (active).

With `Cc1ccc(C)c(C(O)c2ncc(-c3cccc4ccccc34)[nH]2)c1` (centres undefined), the activity change is 4.1% (inactive).

`COC(=O)c1ccccc1N=Nc1c(C)[nH][nH]c1=O`: the activity change was 1.34% (inactive).

In the case of `C[N+](C)(C)CCNC(=O)c1c[nH]c2ccccc12`, the activity change was 24.4% (inactive).

`C[C@@H]1CN([C@@H](C)CO)C(=O)CCCn2nncc2CO[C@@H]1CN(C)S(=O)(=O)c1ccc(-c2ccccc2)cc1`: the activity change is -3.91% (inactive).

Consider `CC(C)(C)OC(=O)NCCCCCNC(=O)c1nc[nH]c1C(=O)NCc1ccccc1`, for which the activity change was 11% (inactive).

Turning to `COC(=O)[C@]12CCCCC=C1N(CCC1=CCCCC1)C(=O)[C@H](CC(=O)N1CCSCC1)C2`, the activity change is -3.86% (inactive).

For `Cc1cccc(Nc2ccccc2C(=O)NCc2ccco2)c1C`, the activity change was 3.14% (inactive).

Turning to `Cc1ccc(OCC(=O)Nc2ccccc2C(=O)NC2CC2)cc1C`, the activity change was 0% (inactive).

For `Cc1ccc(-c2noc(CSc3nnnn3-c3ccccc3)n2)cc1`, the activity change was -64.8% (active).

Consider `O=C(CN1CCCCCC1)N1c2ccccc2Sc2ccc(C(F)(F)F)cc21`, for which the activity change is -60% (active).

For the compound `NC(=O)C1(N2CCCCC2)CCN(C2CC(=O)N(Cc3ccc(N4CCCC4=O)cc3)C2=O)CC1` (centres undefined), the activity change was -8.36% (inactive).

Take `O=C(Nc1ccc2ccccc2c1)Nc1ccc2snnc2c1`: the activity change was -98.9% (active).

`CN(C)c1nnnn1-c1ccc(Cl)cc1`: the activity change was 13.4% (inactive).

As for `Cc1cc(Br)ccc1NC(=O)CCCOc1cc(=O)n(C)c2ccccc12`, the activity change is -13.4% (inactive).

Consider `Cc1cccc(N2CCN(c3ccc(NC(=O)/C=C\C(=O)O)cc3)CC2)c1`, for which the activity change was -21.2% (inactive).

Take `S=C(Nc1ccc(Br)cc1)NC1CCN(Cc2ccccc2)CC1`: the activity change was -96% (active).

With `CCOC(=O)c1ccc(COC(=O)CCc2nc(-c3ccccc3)c(-c3ccccc3)o2)cc1`, the activity change is 31.5% (inactive).

On to `COc1ccc(S(=O)(=O)N2CCC(C(=O)NCCC(=O)Nc3ccccc3OC)CC2)cc1`, for which the activity change is 2.12% (inactive).

On to `C#CCOCCOCCOCCNc1nc(N2CCN(C(=O)[C@H](CCCCN)n3cc(CCC(=O)O)nn3)CC2)nc(N2CCN(C(=O)[C@H](CCCCN)n3cc(CC(C)O)nn3)CC2)n1` (some centres undefined), for which the activity change was 3.3% (inactive).

Regarding `Oc1cccc(CCc2ccccn2)c1`, the activity change was -8.08% (inactive).

With `CCOC(=O)[C@]12CCCC=C1N(CCC1=CCCCC1)C(=O)[C@H](CC(=O)NCCCCc1ccccc1)C2`, the activity change was -17.5% (inactive).

As to `COc1ccc(-c2ccc(C(=O)NC(C)C)c3occc23)c(C)c1`, the activity change was -6.78% (inactive).

For the compound `Cc1nc2ccccc2nc1CC(O)(c1ccccc1)c1ccccc1`, the activity change was 3.22% (inactive).

Take `CC(C)OCCCNc1ncnc2c1[nH]c1ccc(F)cc12`: the activity change was -71% (active).

In the case of `O=C(C(=O)N1CCN(c2ccccc2)CC1)c1ccc2c(c1)OCO2`, the activity change is -2.25% (inactive).

Consider `O=C(C1=C[C@H](c2ccc(C(F)(F)F)cc2)C[C@H](OCc2ccc(CO)cc2)O1)N1CCN(Cc2ccccc2)CC1`, for which the activity change is -80.4% (active).

Regarding `CCc1ccc(/C=C2\SC(N3CCOCC3)=NC2=O)cc1`, the activity change was -62.4% (active).

As to `CC(OC(=O)c1cccnc1Cl)C(=O)NC1CCCCC1` (centres undefined), the activity change is -3.91% (inactive).

Turning to `NC(c1ccccc1)c1csc(NC(=O)Nc2cccc(C(F)(F)F)c2)n1` (centres undefined), the activity change was -106% (active).

As for `Cc1ccccc1S(=O)(=O)N1[C@@H](c2cccc(Cl)c2)C(C(=O)OC(C)(C)C)=CC[C@H]1c1ccc(Cl)cc1`, the activity change is -7.69% (inactive).

Regarding `O=C1N[C@@H](Cc2ccccc2)C(=O)N2[C@@H]3N(S(=O)(=O)c4ccc(F)cc4)c4ccccc4[C@]3(Br)C[C@@H]12`, the activity change was -2.75% (inactive).

Regarding `Cc1ccc(C(=O)C[n+]2cc(-c3ccccc3)n3c2CCCCC3)cc1`, the activity change was -83.1% (active).

For `O=C(C[n+]1ccc2c(c1)nnn2-c1ccccc1)c1ccc(Cl)cc1`, the activity change was -56.5% (active).

Turning to `N=C1c2ccccc2-c2ccccc21`, the activity change is 3.3% (inactive).

On to `C#Cc1cc(N2CCN(C(=O)c3ccoc3)CC2)n2nc(-c3cccc(Cl)c3)cc2n1`, for which the activity change is -109% (active).

With `Cc1ccc(S(=O)(=O)N2CCN(c3ncnc4ccccc34)CC2)cc1`, the activity change was -9.9% (inactive).

Regarding `CCCCc1nc2ccccc2c(NC(=O)CN2CCN(C)CC2)c1CCC`, the activity change was -6.28% (inactive).

In the case of `COc1ccc2c(c1)CCC/C2=N\OC(=O)c1ccccc1F`, the activity change was -13.5% (inactive).

For `COc1cccc2sc3cc(NCC[C@@H]4CCCN4C)ccc3c(=O)c12`, the activity change is -71.4% (active).

Consider `COc1ccc(-n2cnnc2SCC(=O)Nc2cccc(S(N)(=O)=O)c2)cc1`, for which the activity change was 23.2% (inactive).

For `O=C(CCCCCn1c(=S)[nH]c2ccsc2c1=O)NC1CCCCC1`, the activity change was 7.06% (inactive).

Regarding `Cc1nccn1-c1ccc(NC(=O)[C@H]2O[C@@H](n3ccc(=O)[nH]c3=O)[C@H](O)[C@@H]2O)cc1`, the activity change was 20.2% (inactive).

With `CC1CC(=O)N(CC(=O)Nc2cccc(Cl)c2)c2ccccc2S1(=O)=O` (centres undefined), the activity change was -6.86% (inactive).

Regarding `CNC(=O)c1ccc(CN(C)C(=O)c2cc(C3CC3)nc3c2cnn3C(C)C)cc1`, the activity change was -23.4% (inactive).

For `Cc1ccc2c(c1)C1CN(C)CCC1N2S(=O)(=O)c1cccc(F)c1` (centres undefined), the activity change is -15.5% (inactive).

As for `Cc1ccc(CN(C)C[C@@H]2OCc3cnnn3CCCC(=O)N([C@@H](C)CO)C[C@H]2C)cc1`, the activity change is 13.2% (inactive).

For the compound `CCc1nnc(NC(=O)c2ccco2)s1`, the activity change is 10% (inactive).

Turning to `CC(C)C[C@@H](CO)N1CCN(Cc2ccc(O)cc2)CCC1=O`, the activity change was 0% (inactive).

Regarding `Brc1ccc2nc(N3CCCC3)sc2c1`, the activity change is 32.8% (inactive).

In the case of `CCN(CC)S(=O)(=O)c1ccc(N2CCOCC2)c(NC(=O)C2COc3ccccc3O2)c1` (centres undefined), the activity change is -0.208% (inactive).

Take `COC(=O)c1ccc(N2CCOCC2)c(NC(=O)c2ccc3c(c2)OCCO3)c1`: the activity change was 18.4% (inactive).

On to `COCCn1cnc2c1c(=O)n(CC(=O)NN)c(=O)n2Cc1ccccc1`, for which the activity change was 0.195% (inactive).

Regarding `Cc1cc(C)n(-c2nc(C(F)(F)F)nc3ccccc23)n1`, the activity change is 21.5% (inactive).

`O=C(Cn1ccc2cc(S(=O)(=O)N3CCCC3)ccc21)NCc1ccccc1`: the activity change is 14.2% (inactive).

Take `COc1ccc(-n2nc3c(N4CCC(C(=O)NCc5ccccc5)CC4)nnc(C)c3c2C)cc1`: the activity change was -9.21% (inactive).

`CCN(/N=C/c1ccc(N(C)C)cc1)c1nc2ccccc2[nH]1`: the activity change is -29.3% (inactive).

Regarding `CC1(C)OC(=O)C2=C(C[C@@H](C3CCCC3)O[C@@H]2c2ccc(Cl)cc2)O1`, the activity change is 30.2% (inactive).

Take `CC(C)(CNCC(O)c1ccccc1)N1CCOCC1` (centres undefined): the activity change was -7.93% (inactive).

Turning to `CC(C)Cn1cc(-c2cncc3nccn23)cn1`, the activity change was -7.82% (inactive).

For the compound `COc1cc(Cn2c3ccc(NC(=O)CC(C)c4ccccc4)cc3c(=O)n2C)ccc1F` (centres undefined), the activity change was -18% (inactive).

Regarding `Cc1cc2cc3c(cc2nc1SCC(=O)Nc1c(C)cccc1C)CCC3`, the activity change is 13% (inactive).

Turning to `CN1CCC(N(C)C(=O)c2ccc(Cl)c(S(=O)(=O)Nc3ccc(Cl)cc3)c2)CC1`, the activity change is -20% (inactive).

For `Cc1ccc(CNC(=O)C(=O)c2cn(CC(=O)N3CCOCC3)c3ccccc23)cc1`, the activity change was -24.4% (inactive).

With `O=S1(=O)C[C@@H](N2CCN(CCO)CC2)[C@H](COCc2ccccc2)N1`, the activity change is -19.7% (inactive).

In the case of `O=C(c1cc(Cl)cc(Cl)c1)N1CCC(=O)N(C(COCc2ccccc2)Cc2ccccc2)CC1` (centres undefined), the activity change is -74.4% (active).

As to `Cc1nn(-c2ccccc2)c2c1c(C)c(CCC(=O)NCC1CCCO1)c(=O)n2C` (centres undefined), the activity change is -20.2% (inactive).

For the compound `Cc1ccc(C(=O)/C=C/c2c(C)nn(-c3ccccc3)c2Cl)cc1`, the activity change is -95% (active).

For `Cn1c(NCc2cccnc2)nc2cc(-c3ccc(F)cc3)sc2c1=O`, the activity change was 4.79% (inactive).

On to `COc1ccc(-n2cc(CNC3CCOCC3)c(-c3cccc(F)c3)n2)cc1`, for which the activity change is -66.6% (active).

On to `C[C@H]1CN([C@@H](C)CO)C(=O)c2cc(-c3ccccc3F)cnc2O[C@H]1CN(C)C(=O)C1CCOCC1`, for which the activity change is 13.6% (inactive).

Consider `C/C(COc1ccccc1)=N\NC(=O)c1nnn(-c2nonc2N)c1-c1ccc(C)cc1`, for which the activity change was -10.3% (inactive).

Consider `CC(=O)Nc1ccc(C(=O)Nc2cc(S(=O)(=O)N3CCOCC3)ccc2N2CCOCC2)cc1`, for which the activity change was -12.6% (inactive).

Regarding `CNCC[C@H](Oc1ccc(C(F)(F)F)cc1)c1ccccc1`, the activity change is -68.4% (active).

Take `Cc1cc(NCc2cccnc2)no1`: the activity change is 3.61% (inactive).

Turning to `O=C(COc1ccc2ccccc2c1)N1CCN(C(=O)c2cccs2)CC1`, the activity change was -11.7% (inactive).

Regarding `CN(Cc1ccc(C(F)(F)F)cc1)C(=O)[C@H]1O[C@@H](n2cnc3c(N)ncnc32)[C@H](O)[C@@H]1O`, the activity change is -14.1% (inactive).
